Assay results from ChEMBL document CHEMBL4513216, “Probing the Open Global Health Chemical Diversity Library for Multistage-Active Starting Points for Next-Generation Antimalarials” (ACS Infect Dis, 2020).
Hit rate of the full screen: of about 69,000 compounds, about 8,600 (12%) showed an effect of 50% or more. The sample as a whole holds a higher share of strong results than the screen did.

test system: Plasmodium berghei; assay: Screen against P. berghei liver stage (PbLuc), transformed with Luciferase, at 10uM; type: functional, HepG2; settings: tested at 10 uM

| SMILES | INHIBITION |
| --- | --- |
| COC(=O)c1cc(OCC2CCC2)cc(C(=O)NC2CCC(O)CC2)c1 (centres undefined) | 7.12% |
| c1cc2c(c(-c3cc(N4CCOCC4)ncn3)c1)CCNC2 | 58.6% |
| Cc1cc(C2CCC2)nc(NCC(C)(C)N2CCOCC2)n1 | 9.52% |
| CC1(c2ccc(Br)cc2)CC(=O)N(CC(N)=O)C1=O (centres undefined) | 51.8% |
| Cc1ccn2ncc(C(=O)N3CCCC(n4nc(C)nc4C)C3)c2n1 (centres undefined) | 11.5% |
| CN1CCN(C(=O)Cc2ccc(F)cc2)Cc2cccnc21 | -69.9% |
| CN(Cc1ccc(C#N)cc1)c1ncc(C(N)=O)cc1Cl | 65.4% |
| C[C@H](O)CNc1cc(-c2ccccc2)ncn1 | 26.3% |
| O=C(Cc1csc(-c2ccccn2)n1)NCCCN1CCCCCC1=O | 9.76% |
| CCC(NC(=O)c1c(C(=O)O)cnn1C)c1ccc(C)cc1C (centres undefined) | 15.9% |
| CC(=O)N1CCC(c2ccnc(Nc3cncnc3)n2)C1 (centres undefined) | 42.6% |
| CN(C)c1nc2c(c(N3CCC(O)CC3)n1)CN(CC1CCOC1)CC2 (centres undefined) | 60.1% |
| COc1ccccc1N1CCN(C(=O)NC(C)c2nncn2C)CC1 (centres undefined) | 9.14% |
| O=C(c1cnccn1)N1CCN(Cc2cscn2)CC1 | 25.85% |
| CC(=O)c1c(C)nn(S(=O)(=O)c2ccc(C)cc2)c1C | -15.5% |
| CC(=O)NCC1CCN(Cc2nc(C3CC3)no2)CC1 | 57.5% |
| Cc1nc2c(C#N)cnn2c(C)c1CCC(=O)N(C)C1CC1 | 28.5% |
| CCS(=O)(=O)N1C[C@H]2CN(Cc3cccc(C)c3)C(=O)[C@H]2C1 | -1.36% |
| Cc1ccc2oc(CNC(C)c3nnc4n3CCCC4)cc2c1 (centres undefined) | 50.1% |
| Cc1ccc(C)c(OCC(O)Cn2ncc3cnn(C)c(=O)c32)c1 (centres undefined) | -28.9% |
| Cc1ccc(F)cc1S(=O)(=O)NCc1cccnc1N(C)C | 49.3% |
| CC(C)(C)c1nnc(CN2CCCC2Cn2cncn2)o1 (centres undefined) | 32.707% |
| CC(=O)N1CCC2(CCN(C(=O)c3ccc(Cl)c(C(F)(F)F)c3)C2)C1 (centres undefined) | 50.9% |

| SMILES | INHIBITION |
| --- | --- |
| CCOc1cc(CN[C@@H]2COC[C@H]2Cc2cc(C)no2)ccc1O | 74.9% |
| Cc1oncc1C(=O)N1C[C@H]2CCCC(N(C)Cc3cccs3)[C@H]2C1 (some centres undefined) | 21.6% |
| CS(=O)(=O)c1ccc(C(=O)NCc2nc3cc(F)ccc3[nH]2)cc1 | 52.2% |
| COc1ccc(N(C(=O)c2cnc(C)cn2)C(C)C)cc1F | 62.4% |
| CC(c1ccccc1)N(C)C(=O)CNCCn1cccn1 (centres undefined) | 31.1% |
| CC(NC(=O)Nc1nccs1)c1ccc(S(C)(=O)=O)cc1 (centres undefined) | 16.8% |
| CCCSCC(=O)N1C[C@@H]2CC[C@H]1CN(c1ncccn1)C2 | -4.37% |
| COc1ccc2[nH]cc(C(=O)CNc3nc(C)cs3)c2c1 | -29.5% |
| Cc1noc([C@]23COC[C@H]2CN(C(=O)COC2CCCC2)C3)n1 | -5.89% |
| COc1ccc(Cl)cc1CNCCCn1ccnc1 | -22.1% |
| Cc1cc(C(N)=O)nc(C2(C)CCCN2Cc2cnn(C)c2)n1 (centres undefined) | 18.3% |
| Cc1cccc(C(=O)N2CCCC[C@]3(C)NC(=O)CCC[C@H]23)n1 | 31.6% |
| O=S(=O)(c1ccccc1)N1CCC2(CCCN2CC2CCCC2)C1 (centres undefined) | 71.1% |
| CC(C)Cc1noc(CN2CCN(C(=O)c3ccccc3F)CC2)n1 | -19.4% |
| CO[C@@H]1CCN(Cc2ccoc2)[C@H]1Cc1ccccc1 | 29.5% |
| CSCC[C@H]1CN2CCC[C@H]2CN1Cc1coc2ccc(C)cc2c1=O | 43.6% |
| COc1ccccc1CNc1c(N2CCN(C(C)=O)CC2)c(=O)c1=O | -19.2% |
| O=C(NCc1cc[nH]n1)NCC(O)c1ccc(F)c(F)c1 (centres undefined) | -48.4% |
| Cc1ccc([C@]2(O)CC[C@H]3CN(Cc4ccc(Cl)cc4Cl)C[C@H]32)nc1 | 93.1% |
| O=C(NC1CCN(c2ccccc2Br)C1)c1c[nH]nn1 (centres undefined) | 34.2% |
| CC(C)NC(=O)[C@@H]1C[C@H](N)CN1C(=O)C1(c2ccc(Cl)cc2)CCC1 | 41.5% |
| O=S(=O)(C1CC1)N1CCO[C@H]2[C@H](Oc3cccnc3)CC[C@@H]21 | -21.1% |
| COCCNC(=O)NC1(c2ccccc2F)CC1 | 20% |

| SMILES | INHIBITION |
| --- | --- |
| CS(=O)(=O)CCCN1CCN(C(C#N)c2ccccc2)CC1 (centres undefined) | 21.2% |
| Cc1c(C(=O)N2CCOCC2)n(C)c2ccc(Cl)cc12 | -1.3% |
| CNc1nc(C(=O)N2CCCC(CO)(CCCOC)C2)cs1 (centres undefined) | 58.6% |
| CN(C)CC(=O)N1C[C@@H]2CC[C@H](Oc3ccccc3)[C@@H]2C1 | -21.4% |
| CCCn1cc(C(=O)N2CCCC2(C)c2nc(C)cc(C)n2)cn1 (centres undefined) | -3.02% |
| COc1ccc(CN2CC[C@@H]3[C@H]2CCC(=O)N3c2cnn(C)c2)cc1 | 61.9% |
| Cc1cc(NC(C)c2n[nH]c(C)n2)n2nc(C)c(C)c2n1 (centres undefined) | 18.4% |
| Cc1ccc(-c2nn(-c3cccc(F)c3)cc2CN(C)CCO)o1 | 65.7% |
| CC(C)=CCC1(C(=O)O)CCCN(c2cc(N)ncn2)C1 (centres undefined) | 46.4% |
| CN(C1CCCC1)C(C)(C)C(=O)NCCNC(N)=O | 32.2% |
| Fc1ccc(CN2CCO[C@H]3[C@H](OCC4CC4)CC[C@@H]32)cc1 | -30.8% |
| CN(C)C(=O)COC[C@]12COC[C@H]1CN(Cc1ccco1)C2 | -3.33% |
| Cc1noc(C)c1-c1cncc(C2CCCN2Cc2c[nH]cn2)n1 (centres undefined) | 32.8% |
| CC(=O)N1CCn2c(nnc2C2CCCCN2C(C)=O)C1 (centres undefined) | -55% |
| O=C(CCc1ccncc1)N1CCc2cc(Cl)cc(Cl)c2C1 | 49.7% |
| CN(C)c1ncc(-c2cc(C(=O)NCCO)n(CC3CC3)c2)cn1 | 26.3% |
| CC(O)c1cn(Cc2ccc(F)cc2)nn1 (centres undefined) | 23.6% |
| O=C(C1CCOCC1)N1CC[C@H](O)[C@@H]1Cc1cccnc1 | 37.6% |
| O=C1CC(c2ccncc2)C2(CCN(C(=O)c3ccnnc3)CC2)N1 (centres undefined) | 41.6% |
| COc1ccc(Br)cc1SCCCS(C)(=O)=O | 12.8% |
| CC(=O)N(CCc1ccccc1)CC(=O)NC1(C#N)CC1 | -3.39% |
| CC(C)(C)c1nc2cc(NC(=O)Cn3ccc(=O)[nH]c3=O)ccc2o1 | 20% |
| COc1cccc(CNCc2ccc(NC(=O)NC(C)C)cc2)c1 | 29.4% |

| SMILES | INHIBITION |
| --- | --- |
| CCc1nc(CNCC2CCCN2c2cccnn2)cs1 (centres undefined) | 5.8% |
| CC(C)(C)OC(=O)N1CCCN(Cc2ccon2)c2ccccc21 | 83.6% |
| CCC(CO)N(Cc1ccsc1)Cc1ccccc1C(=O)O (centres undefined) | -69.3% |
| Cc1nn(CC(C)C)c(N(C)C)c1CNCCC(=O)NC(C)C | 13% |
| O=C(Cn1cccn1)NCC1CCCN(Cc2ccccc2)C1 (centres undefined) | 13.7% |
| COC(=O)C(NC(=O)c1ccc(C)cc1C)c1cccnc1 (centres undefined) | 42.4% |
| Cc1ccc(-c2nc(C(=O)N3CCN(C(=O)N(C)C)CC3)cs2)c(C)c1 | -4.865% |
| COc1ccccc1NCc1cscn1 | 27.5% |
| CCCN1CCC(c2nc3ccc(-c4ccccc4)cn3n2)CC1 | 54.8% |
| Cc1nccn1CCCNC(=O)C1CCCCN1Cc1ccncc1 (centres undefined) | -2.07% |
| CC(C)Cc1nnc(NCc2ccsc2)o1 | -54.5% |
| Cc1noc([C@H]2C[C@H]3OCC[C@H]3N(Cc3scnc3C)C2)n1 | 0.777% |
| CCc1nc(C2CCCN2C(=O)CCc2cscn2)no1 (centres undefined) | 18.2% |
| O=C1CCC[C@]2(CN(S(=O)(=O)N3CCOCC3)C[C@H]2c2cccnc2)N1 | 41.5% |
| CNc1ccc(CC2CCCN(C(=O)c3cnco3)C2)nn1 (centres undefined) | 1.11% |
| CCC(=O)N1CCN(C(=O)NCCOc2ccc3c(c2)CCC3)CC1 | 30.2% |
| NC(=O)c1cnc(NC2CC2)nc1CCNC(=O)Cc1ccccc1 | -50.3% |
| O=C(c1cccnc1)N1C[C@@H](c2ccccc2)[C@@]2(CCNC2=O)C1 | -0.554% |
| CCCn1cc(NC(=O)Nc2ccc(F)c(C(=O)NC)c2)cn1 | 11.3% |
| Cc1nccc(N2CCCC2CCNS(C)(=O)=O)n1 (centres undefined) | 10.9% |
| O=C(NCc1cccnc1-n1cncn1)c1cc(Cl)ccn1 | 38.5% |
| CNC(=O)c1cn[nH]c1C1CCN(Cc2ccccc2F)C1 (centres undefined) | -10.5% |
| CC(C)c1noc(CN(Cc2ccc(F)cc2)C2CC2)n1 | 82.4% |

| SMILES | INHIBITION |
| --- | --- |
| COc1ccc(-n2ccc(C(=O)N(CCN(C)C)C(C)C)n2)cc1 | 18.2% |
| Cc1[nH]ncc1C(=O)N1CCCC(c2ccn[nH]2)C1 (centres undefined) | 23.5% |
| COCCN1CC[C@]2(CN(Cc3ccccn3)C[C@H]2C)C1=O | -2.03% |
| Cc1cc(N)nc(SC2CCN(c3ccccc3F)C2=O)n1 (centres undefined) | 56.5% |
| CCOC(=O)[C@]12CCCN(Cc3cccs3)C[C@H]1CN(C(C)C)C2 | 64.3% |
| COC[C@H]1CC[C@H]2[C@H](CCN2S(=O)(=O)Cc2ccccc2)O1 | -34.6% |
| Cn1nnc2cc(C(=O)NS(=O)(=O)c3ccc(F)cc3)ccc21 | 17.1% |
| COc1ccccc1N1CC(NC(=O)c2cc(C(C)C)nn2C)CC1=O (centres undefined) | 69.4% |
| CCc1cc(=O)[nH]c(-c2ccc(NC(C)CN3CCOCC3)nc2)n1 (centres undefined) | -33.9% |
| CN1CC(=O)N(c2ccsc2)CC12CCN(C(=O)c1ccccc1)C2 (centres undefined) | 45.5% |
| CN(C)c1cccc(C2CCCN2Cc2nnnn2C2CC2)c1 (centres undefined) | 26.6% |
| C=C(C)COCCNC(=O)Nc1cccc(Cn2nc(C)nc2C)c1 | 62.8% |
| Cc1ccc(C(=O)N2CCCC(CNS(C)(=O)=O)C2)o1 (centres undefined) | 26.4% |
| Cc1noc(C)c1-c1cccc(C2CCNCC2)n1 | 5.11% |
| Cc1c(C)n(Cc2ccncc2)c2nc3c(c(N)c12)CCCCCC3 | 77.6% |
| Cc1ccccc1CSc1nc(N)cc(N2CCOCC(CO)C2)n1 (centres undefined) | 46.6% |
| Cn1cc(CCC(=O)NC(c2ccc(F)cc2)C(F)(F)F)cn1 (centres undefined) | -4.52% |
| O=C(NCCC1CCN(CC(F)(F)F)CC1)C1CCOC1 (centres undefined) | 26.1% |
| CN(C)c1cc2c(nn1)CCN(C(=O)c1cc3c(s1)CCCC3)C2 | -2.13% |
| Cc1nn(C)c(=O)c2nn(-c3cccc(Cl)c3)c(C)c12 | 37.2% |
| CC(C)N1CCOC(CC(=O)N2CC(c3ccncc3)C2)C1 (centres undefined) | 31.2% |
| Cc1cc(S(=O)(=O)N2CCCN3CCCC3C2)ccc1F (centres undefined) | 88.1% |
